# BoNT-A LC inh2: BoNT/A light chain protease inhibitors, primary screen, biochemical, flow cytometry, MLPCN library; AID 588499, 2011; inhibition, % at 10 µM; Botulinum neurotoxin type A light chain protease (Clostridium botulinum A str. ATCC 3502); 360,000 compounds, 0.17% hits; multiplex microsphere protease substrate cleavage
# Bead autofluor: counter-screen for toxin protease inhibitors: compound fluorescence. compound autofluorescence counterscreen, microsphere flow cytometry; hits give high values. fluorescence intensity (concentration not given with the values). 360,000 compounds, 3.1% hits; in the data active = fluorescence intensity above about 16000; inconclusive = no clear call, values can overlap the other calls
# Anthrax LF inh2: Bacillus anthracis LF protease inhibitors, primary screen, biochemical, multiplex microsphere, MLPCN library | Lethal factor (Bacillus anthracis), P15917 | multiplex microsphere protease cleavage assay | inhibition, % at 10 µM | 360,000 compounds, 0.12% hits | AID 588501, 2011
# BoNT F protease: BoNT/F light chain protease inhibitors, primary screen, biochemical, flow cytometry, MLPCN library; Botulinum neurotoxin type F light chain protease (Clostridium botulinum); Multiplex microsphere protease cleavage assay; inhibition, % at 10 µM; 360,000 compounds, 0.22% hits; in the data active = inhibition above about 35%, passing the limit was not always enough; inconclusive = no clear call, values can overlap the other calls
# A number is an active result; . = inactive; ? = inconclusive; ! = a repeat was not active. An excerpt weighted towards active compounds, which were near 3.5% of everything screened. Cut-off read from the data, not from the text of the source, unless noted: active = inhibition above about 30%; inconclusive = no clear call, values can overlap the other calls; inactive = below that.
SMILES,BoNT-A LC inh2,Bead autofluor,Anthrax LF inh2,BoNT F protease
O=C(CCCn1c(=S)[nH]c2cc3c(cc2c1=O)OCO3)NCCc1ccccc1Cl,.,.,.,.
Cc1ccc(Oc2ccc(NC(=O)CCC(=O)OCC(=O)c3cccs3)cc2)cc1C,.,16284,.,.
CCOC(=O)c1nnn(-c2nonc2N)c1-c1ccccc1,.,23505,.,.
COCC(=O)N1CCC(Oc2ccc(C(=O)NC3Cc4ccccc4C3)cc2)CC1,.,.,.,.
CCCCNC(=O)C1(C)CCCCN1C(=O)c1cncc(Br)c1 (configuration not stated),.,.,.,.
O=C(Nc1ccc(N2CCCC2)cc1)c1cccc(F)c1,.,19303,.,.
C[C@H](CO)N1C[C@H](C)[C@@H](CN(C)S(=O)(=O)c2cn(C)cn2)Oc2c(NS(=O)(=O)c3ccc(F)cc3)cccc2C1=O,.,.,.,.
Cc1ccc(S(=O)(=O)Nc2cncnc2NS(=O)(=O)c2ccc(C)cc2)cc1,.,.,.,.
C[C@@H]1CN([C@H](C)CO)S(=O)(=O)c2ccc(C#Cc3ccccc3F)cc2O[C@H]1CN(C)C(=O)c1ccc2c(c1)OCO2,.,.,.,.
O=C(NCCCN1C(=O)c2ccccc2C1=O)OCc1ccccc1,.,.,.,.
CCS(=O)(=O)Nc1ccc(C2=NN(C(=O)c3ccco3)C(c3ccc(C)cc3)C2)cc1 (configuration not stated),?,16946,.,.
N/C(=N\OC(=O)c1ccc(Cl)c([N+](=O)[O-])c1)c1ccccc1,.,.,.,63
CCOC(=O)Cn1c(=O)oc2cc(S(=O)(=O)NCCc3ccc(OCC)c(OCC)c3)ccc21,?,22861,.,.
COc1ccc(CCNC(=O)CSc2ccccn2)cc1,.,.,.,.
Cc1ccc2nc(SCc3ccc([N+](=O)[O-])cc3)[nH]c2c1,.,.,.,.
CCOc1ccccc1/C=c1\sc2ncnn2c1=O,?,21270,.,.
Cc1sc2nc(SCC(=O)NCCOCCO)n(C)c(=O)c2c1C,.,21931,.,.
NS(=O)(=O)c1ccc(CNC(=O)c2ccccc2SCC(=O)N2CCCC2)cc1,.,?,?,.
O=C(NCc1ccco1)c1ccc2c(=O)n(Cc3ccco3)c(SCC(=O)N3CCCC3)nc2c1,.,21141,.,.
Cc1ccc(CCNC(=O)C2CCN(S(=O)(=O)N3CCOCC3)CC2)cc1,.,.,.,.
O=C(CSc1ncccn1)NCCC1=CCCCC1,.,.,.,.
CCOC(=O)c1cc2c(c(CSc3nc4ccccc4c(=O)n3Cc3ccco3)c1)OCOC2,.,20266,.,.
O=C(CSc1ncccc1C(=O)O)NCCC1=CCCCC1,.,20428,.,.
COc1cccc(-c2cc(C(=O)Nc3c(C)nn(Cc4ccccc4C)c3C)no2)c1,.,19715,.,.
N#CCSc1nc2cc(C(=O)N3CCCC3)ccc2c(=O)n1Cc1ccccc1,.,.,.,.
SMILES,BoNT-A LC inh2,Bead autofluor,Anthrax LF inh2,BoNT F protease
CCOC(=O)c1cnn(CCOC(=O)C2CC2)c1NC(=O)C1CC1,.,20293,.,.
O=S(=O)(NC1C2CC3CC(C2)CC1C3)c1ccc(F)cc1 (configuration not stated),?,?,?,.
CCOC(=O)CNC(=O)c1sc2ncnc(N3CCc4ccccc4C3)c2c1C,.,19828,.,.
COc1cc2c(cc1NC(=O)CSc1ccccn1)oc1ccccc12,?,20567,.,.
CON/C=C(\C=Nc1ccc(Cl)cc1)c1ncc(C(F)(F)F)cc1Cl,.,23332,.,.
Cc1ccc(N2C(=O)C(Cl)=C(N3CCCCCC3)C2=O)c(C)c1,.,.,.,.
O=C(OCC(=O)N1CCOCC1)c1ccc(Cl)nc1,.,22562,.,.
O=C(O)c1ccccc1Nc1ccccc1,.,.,.,.
O=C(Nc1ccc(Cl)cc1)P(=O)(O)c1ccccc1,.,.,.,.
CCc1nc2ccccc2c(C(=O)NCc2ccccc2)c1C,.,.,.,.
O=C(CSc1ccccc1)Nc1ccc(-c2nc3ccccc3[nH]2)cc1,.,.,.,.
CCN(CC)c1ccc(C=NCCNS(=O)(=O)c2ccc(C)cc2)cc1,.,.,.,.
CC1(C)CC(=O)C(C=NCCN2CCN(C(=S)Nc3ccc(F)cc3)CC2)=C(O)C1,?,16455,.,.
CCOc1ccc(NC(=O)c2ccc3c(c2)S(=O)(=O)N=C2CCCCCN23)cc1,.,.,.,.
O=C(NCCCn1ccnc1)c1cc(-c2ccc3c(c2)OCO3)on1,.,20683,.,.
CCOC(=O)C1=C(N)OC2=C(C(=O)CC(C)(C)C2)C1c1cccnc1 (configuration not stated),.,22141,.,.
O=C(NCCCN1CCOCC1)c1ccc(NC(=O)C2COc3ccccc3O2)cc1 (configuration not stated),.,.,.,.
CCCOc1ccc(C(=O)c2nc3c(n2O)CCCCC3)cc1,.,23225,.,.
Cc1cc2cc(CN(Cc3ccco3)S(=O)(=O)c3c(C)ccc4nsnc34)c(=O)[nH]c2cc1C,?,20470,.,.
CCOc1c(Cl)cc(C(=O)NCCN2CCCCC2)cc1Cl,.,22799,.,.
CCOc1c(C)cc(-c2ncccc2O)cc1C,.,22538!,.,.
CCN(C[C@H]1N[C@@](C)(C(=O)OC)[C@H]2C(=O)N(C)C(=O)[C@@H]12)S(=O)(=O)c1ccc(OC)cc1,.,.,.,.
CC1=C(C(=O)Nc2ccccc2C)C2(CCCC2)C(C(N)=O)C(=O)N1 (configuration not stated),.,19911,.,.
COc1ccc(N2CCN(Cc3nc4c(c(=O)n(C)c(=O)n4C)n3CC(C)=O)CC2)cc1,.,20509,.,.
Cc1ccc2c(c1C)NC(=O)C2(O)CC(=O)c1ccc2c(c1)OCO2 (configuration not stated),?,16395,.,.
SMILES,BoNT-A LC inh2,Bead autofluor,Anthrax LF inh2,BoNT F protease
CCCCn1c(O)c(C(CC)=NC(C)c2ccccc2)c(=O)[nH]c1=O (configuration not stated),.,.,.,.
Cc1ccc2c(c1)CC1(CN2C)C(=O)NC(=O)N(c2cc(C)ccc2C)C1=O (configuration not stated),.,22449,.,.
Cc1ccc(-c2ccc3c(c2)O[C@H](CN(C)Cc2cncnc2)[C@@H](C)CN([C@H](C)CO)S3(=O)=O)cc1,.,.,.,.
CC(=O)Nc1nonc1-c1ccccc1,?,20934,.,.
CCNc1nc(Oc2ccc(C(=O)OCC)cc2)nc(SC)n1,.,.,.,.
CC1(C)OC2OC3C(CNCCO)OC(c4ccccc4)OC3C2O1 (configuration not stated),.,.,.,.
CCc1ccc(CN2CCCC(C(=O)Nc3ccccc3-c3ccc(OC)cc3)C2)o1 (configuration not stated),.,.,.,.
CCCNC(=O)CN1C(=O)c2ccccc2Sc2ncccc21,.,.,30,.
CCCCCCn1cc(CN2CC(N3CCCCC3)CS2(=O)=O)nn1 (configuration not stated),.,.,.,.
S=c1nc(-c2ccccc2)[nH]n1-c1ccccc1,.,25268,.,.

# Assay outcomes (PubChem BioAssay)
